# ClpP mod: qHTS Assay for Activators of ClpP; AID 651965, 2013; ATP-dependent Clp protease proteolytic subunit (Bacillus subtilis (strain 168)), P80244; 340,000 tested, 1.9% active; Potency, µM (doses to about 57.5 µM), inactives show at the highest dose activity change, negative = active; purified B. subtilis ClpP, FRET peptide cleavage, 20 min; active = well fitted falling curve with a large enough effect; inconclusive = small, poorly fitted or top-dose-only effect; inactive = no such curve, though single readings can be large or run the other way; note: potency is the fitted concentration of half-maximal effect; the source files actives as falling curves though it sought activators and does not explain the sign; nearly all actives have a fitted effect of over 65% in size
#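 ClpP 10 microg/mL final, pH 8 Tris/KCl buffer with BSA, glycerol, Tween-20; compound pinned in; FRET-FV substrate; RT 20 min; Ex320/Em430; ΔFRET vs ADEP 5.8 microM, DMSO, no enzyme.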
# PKM2 act: qHTS Assay for Activators of Human Muscle isoform 2 Pyruvate Kinase. Potency, µM (top dose mostly 57.5 µM), without a hit: at the top dose activation, usual class: activators. Pyruvate kinase PKM (Homo sapiens), P14618. AID 1631, 2009. purified PKM2, Kinase-Glo ATP luminescence, activation; response scale: 0% is enzyme alone, no compound. 260,000 tested, 0.34% active; note: potency is the fitted concentration of half-maximal effect; % is set by controls: 0 for no effect and ±100 for the full control effect; nearly all actives have a fitted effect of over 55% in size
#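 Purified hPK-M2 (>95%) run at intermediate activity with 0.1 mM ADP and 0.5 mM PEP in 50 mM imidazole pH 7.2, KCl, MgCl2; 1 h room temperature. ATP formed read by Kinase-Glo luminescence; normalized to uninhibited and no-enzyme controls.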
# Pin1 inh: qHTS Assay to Find Inhibitors of Pin1. Peptidyl-prolyl cis-trans isomerase NIMA-interacting 1 (Homo sapiens), Q13526. Pin1 FP peptide displacement, HiFluor488, 10 min. Potency, µM (titrated, usually from 115 µM), for the others: at the top dose activity, negative = inhibition, most hits filed as inhibitors. 390,000 tested, 0.009% active. AID 504891, 2011; active = well fitted inhibition curve with a large enough effect in the polarisation, with a control signal flat, not every such curve was filed as active; inconclusive = small, poorly fitted or top-dose-only effect, or effect the other way, or a change in a side signal; inactive = no such curve, though single readings can be large or run the other way; the % refers to the polarisation; note: potency is the fitted concentration of half-maximal effect; % is set by controls: 0 for no effect and ±100 for the full control effect
# USP2a block: qHTS Assay for Inhibitors of Ubiquitin-specific Protease USP2a Using CHOP2 as the Reporter | Ubiquitin carboxyl-terminal hydrolase 2 (Homo sapiens), O75604 | USP2 core, Ub-CHOP2 coupled fluorogenic reporter, 485/531 | Potency, µM (series often up to 38.3 µM), without a hit: at the highest dose activity change, negative = inhibition, actives largely listed as inhibitors | 330,000 tested, 0.01% active | AID 463254, 2010;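 note: potency is the fitted concentration of half-maximal effect; plate controls were DMSO wells for no effect and full inhibition by NEM control for full effect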
#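 Cell-free coupled assay: 10nM USP2 core preincubated 30min RT with compound in Tris-HCl pH 8.0/CaCl2/CHAPS buffer, then 25nM Ub-CHOP2 and 25nM reporter substrate; fluorescence (Ex 485/Em 531) read after 60min RT, normalized to NEM inhibition, concentration-response curves fitted.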
# IL-2 act: qHTS of IL-2 Activators. IL-2 activation reporter assay, cell-based qHTS; stimulated with anti-CD3/CD4/CD28 beads; in transgenic mouse T cells. activation, % (series mostly up to about 46 µM). 360,000 tested, 0.065% active. AID 652025, 2013; in the data active = activation above about 50%; inconclusive = mostly about 30% to 49%; note: 0% is about no effect
#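 Readout: EGFP and DsRed signals by fluorescent plate cytometry. Unstimulated transgenic mouse T cells received compound 60 min before antibody-bead stimulation, then incubated 18 h at 37 degrees C.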
# Integrin act MD: qHTS for Activators of Integrin-Mediated Alleviation for Muscular Dystrophy; 350,000 tested, 0.064% active; Potency, µM (top dose mostly 38.3 µM), for inactives: top-dose activation, actives largely listed as activators; alpha7betagal myoblasts, beta-gal FDG fluorescence, 48 h; AID 624291, 2012;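 note: potency is the fitted concentration of half-maximal effect; 100% = response of the positive control SU9516; nearly all actives have a fitted effect of over 60% in size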
#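 alpha7betagal+/- myoblasts (passage 13, 250/well) treated 48 h at 37C with compounds at 1:260 dilution of DMSO stock. Lysed, then beta-galactosidase activity read as FDG fluorescence (ex 480/em 540) after 30 min, with pre-read for autofluorescence.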
# Numbers without * were called inactive; ? = inconclusive; nt = not tested or not shown; [ ] = remark or other dose. This is a sample that favours compounds with a hit; in the whole collection about 1.9% have one here. Unless noted, calls come from the whole dose curve; as a rule, active = well fitted curve in the direction sought with a large enough effect; inconclusive = small, poorly fitted or top-dose-only effect, or another doubt; inactive = no such curve, though single readings can be large; an effect the other way counts as inactive or inconclusive.
SMILES,ClpP mod,PKM2 act,Pin1 inh,USP2a block,IL-2 act,Integrin act MD
C=CCn1c(N)c(C(=O)NCC2CCCO2)c2nc3ccccc3nc21 (stereo unspecified),8.91µM*,14.1%,12.0%,-2.4%,-2.8,-28.0%
O=c1c2c(nc3cc(-c4ccc(F)cc4)[nH]n13)CCC2,6.31µM*,-6.0%,-0.8%,2.4%,-0.2,-11.2%
COc1ccc2oc(C(=O)OCC(=O)NCC3CCCO3)c(C)c2c1 (stereo unspecified),12.6µM*,nt,-7.3%,1.8%,-1.8,27.7%
CCc1ccccc1Nc1ncnc2c1cnn2-c1ccc(C)cc1C,-7.4%,nt,-0.8%,nt,nt,nt
Cn1c(=O)[nH]c(=O)c2c1nc(Br)n2CCC(=O)c1ccccc1,28.2µM*,15.3%,0.4%,-1.1%,-2.7,1.5%
CC(C)(C)C(=O)Nc1nnc(SCC(=O)Nc2nccs2)s1,20µM*,-8.8%,0.8%,1.0%,0.3,14.9%
c1ccc(-n2c(-c3ccco3)nnc2-c2ccco2)cc1,14.1µM*,-4.6%,1.0%,0.1%,-0.4,-6.1%
CN(C)S(=O)(=O)c1cccc(-n2sc3ccccc3c2=O)c1,0.4%,2.82µM*,-4.2%,-3.4%,-0.1,-40.6%
O=C1CC(Sc2nnc(-c3ccccc3O)o2)C(=O)N1c1ccccc1 (stereo unspecified),46.5%,11.2%,-0.2%,-1.3%,-2.3,-72.6%
C[C@H]1Cc2c(-c3ccccc3)nc3c(c2CO1)CN(C(=O)Nc1cccc(C#N)c1)CC3,nt,4.6%[11.5 µM],nt,nt,nt,nt
N#C/C(=C\c1ccc(OC(=O)c2cccs2)cc1)c1nc2ccccc2[nH]1,28.2µM*,-1.0%,82.4%,-1.8%,1.7,3.0%
Cc1ccc(OCc2ccc(-c3nc(C#N)c(N4CCN(c5cccc(Cl)c5)CC4)o3)o2)cc1,10.4%,nt,-0.7%,nt,nt,nt
CC(=O)c1cccc(NC(=S)NC(=O)c2cccc(C)c2)c1,15.8µM*,1.3%,2.6%,0.9%,0.0,5.5%
Cc1ccc(S(=O)(=O)Nc2ccc(-c3nnc(SCC#N)n3C)cc2)cc1,-2.7%,20µM*,5.1%,0.3%,3.3,0.0%
Fc1cc(Br)ccc1NC(=S)Nc1ccccc1,28.2µM*,2.5%,-6.7%,-0.1%,-0.5,-26.8%
CSc1nc2ncc3c(n2n1)CC1c2ccccc2CCN1C3=O (stereo unspecified),28.2µM*,-0.5%,0.5%,-0.2%,-2.7,-18.1%
Cc1ccnc(SCc2cc(=O)c(OC(=O)c3ccc(S(=O)(=O)N(C)C)cc3)co2)n1,-20.2%,?,2.0%,4.6%,0.3,0.2%
COc1ccc2oc(C(=O)OCC(=O)N(C)CC(=O)Nc3ccc(C)cc3)c(C)c2c1,nt,nt,3.6%,0.2%,1.1,-28.8%
CCCCc1nc2c(c3c1C[C@H](C)OC3)CN(C(=O)NCCc1c[nH]c3ccccc13)CC2,nt,-1.1%[11.5 µM],nt,nt,nt,nt
COc1ccc(-c2cc(C(F)(F)F)nc(NCc3ccc(Cl)cc3)n2)cc1,4.2%,nt,?,nt,nt,nt
OC1C(Br)=Cc2ccccc21 (stereo unspecified),-1.6%,nt,nt,nt,nt,nt
CCCCOn1c(C)c(C(=O)OCC)c2c3no[n+]([O-])c3ccc21,0.3%,-23.5%,0.1%,0.7%,0.4,-31.0%
Cc1ccc2nc(-c3ccc(NC(=O)COC(=O)c4ccc([N+](=O)[O-])o4)cc3)sc2c1,28.2µM*,-3.4%,0.9%,2.6%,-0.6,-7.1%
COC(=O)c1c(C#N)c(N)nc2c1CCCC2,28.2µM*,-2.1%,-0.6%,-1.1%,-0.7,10.0%
COc1ccc(OC)c(C(c2nnnn2C2CCCC2)N2CCN(c3ccccc3F)CC2)c1 (stereo unspecified),25.1µM*,-2.4%,-0.3%,-1.0%,0.3,-2.7%
SMILES,ClpP mod,PKM2 act,Pin1 inh,USP2a block,IL-2 act,Integrin act MD
Cc1ccc(SC[C@H](C)CN2CC[C@H](O)CCC2=O)cc1,1.3%,nt,nt,nt,nt,nt
COC(=O)c1cc(-c2c(C)oc3cc(O)ccc3c2=O)c(C)o1,25.1µM*,-1.5%,-1.4%,3.4%,-1.5,3.6%
O=c1[nH]c(N/N=C/c2cc3c(cc2[N+](=O)[O-])OCO3)nc2ccccc12,-3.0%,39.8µM*,-9.6%,-2.9%,-0.1,?
CN1CCN(c2ccc(Nc3nn4c(=O)c5ccccc5nc4s3)cc2)CC1,nt,nt,-33.8%,nt,nt,nt
COc1ccc(CN2C(=O)N(c3ccccc3)C(=O)C2c2ccccc2)cc1COc1ccc(NC(C)=O)cc1 (stereo unspecified),0.1%,nt,-3.8%,nt,nt,nt
CC1CC(C)CN(C(=S)Nc2ccc(SC(F)F)cc2)C1 (stereo unspecified),28.2µM*,5.1%,1.3%,-2.9%,0.4,6.7%
COc1ccc(C(=O)CSc2nnc(C3CCCCC3)n2N)c(OC)c1,-0.7%,-0.6%,12.1%,0.1%,-0.5,-13.4%
C=CCn1c(-c2cccs2)nc2ccccc21,2.82µM*,5.7%,-0.5%,-0.2%,1.1,-4.6%
COc1ccc(-c2cc(C(F)(F)F)n3nc(C(=O)O)nc3n2)cc1,-23.6%,0.6%,1.2%,0.0%,-1.1,-12.3%[7.66 µM]
COC(=O)c1ccc(NC(=O)c2nc(S(=O)(=O)Cc3ccccc3F)ncc2Cl)cc1,6.9%,nt,nt,nt,nt,nt
COc1ccc(CC(=O)Nc2ccccc2C(C)=O)cc1S(=O)(=O)N1CCOCC1,35.5µM*,nt,-2.2%,-0.8%,-3.3,-7.4%
Cc1ccc(/C=C2\OC(=O)c3ccccc32)cc1,28.2µM*,-0.8%,-6.6%,1.2%,1.5,?
C[n+]1cccc(Br)c1,-1.3%,nt,nt,nt,nt,nt
O=C(C[n+]1ccccc1Cl)c1ccccc1,-3.7%,nt,nt,nt,nt,nt
CN(c1ccccc1C(=O)Nc1ccc2c(c1)n(C)c(=O)n2C)S(C)(=O)=O,-2.4%,3.4%,-3.4%,-0.4%,-0.7,36.1%
Cc1cccc(CSc2nn3c(=O)c(C)nnc3s2)c1,0.5%,10µM*,-2.4%,2.4%,-0.4,-26.2%
O=C(Cc1ccccc1)Nc1nnc(-c2cccs2)s1,20µM*,1.6%,2.6%,1.5%,-1.1,5.4%
CCc1ccc(-n2nc(CO)c(C(=O)NCC(c3ccccc3)c3ccccc3)n2)cc1,?,nt,-10.3%,nt,nt,nt
O=C(CCN1C(=O)c2cccc3cccc(c23)C1=O)NCC1CCCO1 (stereo unspecified),nt,0.5%,-8.2%,1.9%,0.8,2.8%
NCCCNc1ncnc2ccc(-c3ccc4c(c3)OCO4)cc12,nt,nt,5.1%,nt,nt,nt

# Source: PubChem BioAssay
